PubChem BioAssay
Results with a measured potency or affinity are listed apart. Calls of active or inactive are those of the source. Unless noted, no rule for the calls is given here.

target: Calcium-dependent protein kinase 1 (Plasmodium falciparum (isolate 3D7)) (UniProt P62344); experiment: PfCDPK1 kinase inhibitors, biochemical, TCAMS library (AID 1159585; cut-off not given, nearly all actives have IC50 up to about 0.98 µM;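 also: inhibitors leave more ATP so luminescence rises with inhibition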); settings: recombinant PfCDPK1, Kinase-Glo ATP depletion luminescence
Sequence (P62344 whole entry, looked up): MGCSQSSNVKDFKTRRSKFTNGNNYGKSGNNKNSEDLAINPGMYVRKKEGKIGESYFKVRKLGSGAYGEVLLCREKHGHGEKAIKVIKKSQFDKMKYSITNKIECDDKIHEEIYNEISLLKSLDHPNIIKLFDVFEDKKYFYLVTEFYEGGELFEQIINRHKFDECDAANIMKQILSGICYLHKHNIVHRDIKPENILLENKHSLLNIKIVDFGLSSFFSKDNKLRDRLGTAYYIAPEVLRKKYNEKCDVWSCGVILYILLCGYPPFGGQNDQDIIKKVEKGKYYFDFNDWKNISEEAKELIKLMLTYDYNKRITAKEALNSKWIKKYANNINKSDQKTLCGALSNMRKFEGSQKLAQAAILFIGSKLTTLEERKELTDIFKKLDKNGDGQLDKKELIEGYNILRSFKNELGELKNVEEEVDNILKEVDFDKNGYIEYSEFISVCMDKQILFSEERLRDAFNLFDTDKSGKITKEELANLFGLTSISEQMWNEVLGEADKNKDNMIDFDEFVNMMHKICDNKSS

outcome, inactive:
Cc1nc(-c2cccc(NCc3ccccc3)c2)[nH]c1C, CS(=O)(=O)NCCCNCc1ccc(-c2cccc(-c3nc4ccc(F)cc4[nH]3)c2)cc1, C=CCNc1cc(-c2ccccn2)nc(-c2ccccn2)n1, O=C(Nc1cccc(C(F)(F)F)c1)c1ccc(S(=O)(=O)NCC2CCCN2CC2CCCCC2)cc1 (stereo not drawn), Cc1cc(CN2CCC(Nc3ncc(-c4ccsc4)c4nc(C(F)(F)F)ccc34)CC2)no1, Oc1cccc2ccc(Nc3ccccn3)nc12, C=C[C@]1(C)C[C@@H](OC(=O)c2cncn(COC)c2=O)[C@]2(C)[C@H](C)CC[C@]3(CCC(=O)[C@H]32)[C@@H](C)[C@@H]1O, Cc1cc(C(=O)CN2C(=O)NC3(CCOc4ccccc43)C2=O)c(C)n1Cc1ccc(F)cc1 (stereo not drawn), CCCN(CCC)CCCOc1ccc(C(=O)c2c(-c3ccc(OCCCN(CCC)CCC)cc3)oc3ccc(Cl)cc23)cc1, CCN(CC)C(=NCCCCCCN=C(/N=C(\N)Nc1ccc(Cl)c(Cl)c1)N(CC)CC)/N=C(\N)Nc1ccc(Cl)c(Cl)c1, COc1ccc(CNc2nc(NCc3ccc(C(F)(F)F)cc3)c3cc(OC)c(OC)cc3n2)cc1OC, COc1ccc2nccc(N3CCC(O)(CCNCc4ccc5c(n4)NC(=O)CS5)CC3)c2n1, COc1cc(Cc2cnc(N)nc2N)cc(OCCCOc2ccccc2)c1OC, CC1CCCC(NCc2c(O)ccc3ccccc23)C1 (stereo not drawn), COc1ccc2nc3cc(Cl)ccc3c(NCc3ccccc3)c2c1, COc1cc2nc(C)nc(Nc3ccc(Oc4ccccc4)cc3)c2cc1OC, O=C(NCc1ccc(F)cc1)Nc1cccc(-c2ccc(-c3nc4ccc(F)cc4[nH]3)cc2)c1, CC1N=C(N)N=C(N)N1OCc1cccc2ccccc12 (stereo not drawn), O=C(Nc1ccc2c(c1)CCNCC2)Nc1ccc2ccccc2c1, O=C(C=Cc1ccc(Cl)c(Cl)c1)NCCCCCN1CCC(CCNC(=O)c2cccc3ccccc23)CC1, C(=NNc1ccnc2ccccc12)c1ccncc1, COc1cc2c(cc1S(=O)(=O)c1ccc(NC(=O)c3cccc(C(F)(F)F)c3)cc1)CCN(C)CC2, CC(=O)C1=NN(c2ccc(C)cc2)C(c2cccs2)N1c1ccccc1 (stereo not drawn), CCNc1cc(C(=O)N[C@@H](Cc2ccccc2)[C@H](O)CNC(C)(C)c2cccc(OC)c2)cc(N2CCCC2=O)c1, COc1cc(Cc2cnc(N)nc2N)cc(OCCCCCC(N)=O)c1OC, CS(=O)(=O)NCCCNCc1ccc(-c2ccc(-c3nc4ccc(C(F)(F)F)cc4[nH]3)cc2)cc1, O=C(Cc1cccs1)NC(CCCN1CCC(Oc2cccc(Cl)c2)CC1)c1ccc(Cl)c(Cl)c1 (stereo not drawn), COc1ccc(-c2cnc(N)c(-c3nc4ccc(Br)cc4[nH]3)c2)cc1, Cc1ccc(F)c(NC(=O)c2c(-c3c(F)cccc3Cl)noc2C)c1, COc1ccc(CNc2nccc3ccc(-c4ccc5nccn5c4)cc23)cc1, CN(C)C(=O)CCCn1c(CNCCCNc2cc(=O)c3ccccc3[nH]2)cc2c(Cl)cc(Cl)cc21, CN1CCc2cc(NS(=O)(=O)c3ccc(-c4ccc(Cl)s4)cc3)c(N3CCCCC3)cc2CC1, Cc1ccc(C(C#N)c2ccc3c(C(F)(F)F)cc(C(F)(F)F)nc3n2)cc1 (stereo not drawn), CN(C)CCNCc1ncsc1-c1ccc2c(Nc3ccc(F)cc3Cl)ccnc2c1, O=C(/C=C/c1ccc(Cl)c(Cl)c1)N1CCC(CNCc2cccc3cc[nH]c23)CC1, CC(=O)Nc1ccc(OCCCCN(Cc2ccccc2C(F)(F)F)c2ccc(C(F)(F)F)c(C#N)c2)c(Cl)c1, CS(=O)(=O)N(c1cccc(F)c1)c1cc(C(=O)N[C@@H](Cc2ccccc2)[C@H](O)CNCc2cccc(C(F)(F)F)c2)cc(N2CCCC2=O)c1, CCCCOC(=O)C1=C(C)NC2=C(C(=O)CC(c3ccc(OC)c(OC)c3)C2)C1c1ccc(O)cc1 (stereo not drawn), Cc1nn(-c2ccccc2)nc1C(=O)N(Cc1ccc(-c2ccc(CNCCc3ccc(S(C)(=O)=O)cc3)cn2)cc1)C(C)CN(C)C (stereo not drawn)

target: Plasmodium falciparum protein kinase 6 (PK6, PF3D7_1337100) (UniProt Q8IDW1); experiment: PfPK6 kinase inhibitors, biochemical, TCAMS library (AID 1159586); settings: recombinant PfPK6, Kinase-Glo ATP depletion luminescence
Sequence (Q8IDW1 1-305): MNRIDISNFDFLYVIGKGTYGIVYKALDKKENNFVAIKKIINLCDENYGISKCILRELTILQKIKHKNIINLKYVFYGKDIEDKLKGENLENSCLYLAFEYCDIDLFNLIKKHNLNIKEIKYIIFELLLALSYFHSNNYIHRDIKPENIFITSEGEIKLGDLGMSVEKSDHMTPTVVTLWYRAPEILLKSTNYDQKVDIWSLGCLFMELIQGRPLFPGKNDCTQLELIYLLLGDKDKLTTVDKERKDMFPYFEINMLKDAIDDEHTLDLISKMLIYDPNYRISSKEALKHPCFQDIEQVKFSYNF

outcome, inactive:
Cc1nc(-c2cccc(NCc3ccccc3)c2)[nH]c1C, CS(=O)(=O)NCCCNCc1ccc(-c2cccc(-c3nc4ccc(F)cc4[nH]3)c2)cc1, C=CCNc1cc(-c2ccccn2)nc(-c2ccccn2)n1, O=C(Nc1cccc(C(F)(F)F)c1)c1ccc(S(=O)(=O)NCC2CCCN2CC2CCCCC2)cc1 (stereo not drawn), Cc1cc(CN2CCC(Nc3ncc(-c4ccsc4)c4nc(C(F)(F)F)ccc34)CC2)no1, Oc1cccc2ccc(Nc3ccccn3)nc12, C=C[C@]1(C)C[C@@H](OC(=O)c2cncn(COC)c2=O)[C@]2(C)[C@H](C)CC[C@]3(CCC(=O)[C@H]32)[C@@H](C)[C@@H]1O, Cc1cc(C(=O)CN2C(=O)NC3(CCOc4ccccc43)C2=O)c(C)n1Cc1ccc(F)cc1 (stereo not drawn), CCCN(CCC)CCCOc1ccc(C(=O)c2c(-c3ccc(OCCCN(CCC)CCC)cc3)oc3ccc(Cl)cc23)cc1, CCN(CC)C(=NCCCCCCN=C(/N=C(\N)Nc1ccc(Cl)c(Cl)c1)N(CC)CC)/N=C(\N)Nc1ccc(Cl)c(Cl)c1, COc1ccc(CNc2nc(NCc3ccc(C(F)(F)F)cc3)c3cc(OC)c(OC)cc3n2)cc1OC, COc1ccc2nccc(N3CCC(O)(CCNCc4ccc5c(n4)NC(=O)CS5)CC3)c2n1, COc1cc(Cc2cnc(N)nc2N)cc(OCCCOc2ccccc2)c1OC, CC1CCCC(NCc2c(O)ccc3ccccc23)C1 (stereo not drawn), COc1ccc2nc3cc(Cl)ccc3c(NCc3ccccc3)c2c1, COc1cc2nc(C)nc(Nc3ccc(Oc4ccccc4)cc3)c2cc1OC, O=C(NCc1ccc(F)cc1)Nc1cccc(-c2ccc(-c3nc4ccc(F)cc4[nH]3)cc2)c1, CC1N=C(N)N=C(N)N1OCc1cccc2ccccc12 (stereo not drawn), O=C(Nc1ccc2c(c1)CCNCC2)Nc1ccc2ccccc2c1, O=C(C=Cc1ccc(Cl)c(Cl)c1)NCCCCCN1CCC(CCNC(=O)c2cccc3ccccc23)CC1, C(=NNc1ccnc2ccccc12)c1ccncc1, COc1cc2c(cc1S(=O)(=O)c1ccc(NC(=O)c3cccc(C(F)(F)F)c3)cc1)CCN(C)CC2, CC(=O)C1=NN(c2ccc(C)cc2)C(c2cccs2)N1c1ccccc1 (stereo not drawn), CCNc1cc(C(=O)N[C@@H](Cc2ccccc2)[C@H](O)CNC(C)(C)c2cccc(OC)c2)cc(N2CCCC2=O)c1, COc1cc(Cc2cnc(N)nc2N)cc(OCCCCCC(N)=O)c1OC, CS(=O)(=O)NCCCNCc1ccc(-c2ccc(-c3nc4ccc(C(F)(F)F)cc4[nH]3)cc2)cc1, O=C(Cc1cccs1)NC(CCCN1CCC(Oc2cccc(Cl)c2)CC1)c1ccc(Cl)c(Cl)c1 (stereo not drawn), COc1ccc(-c2cnc(N)c(-c3nc4ccc(Br)cc4[nH]3)c2)cc1, Cc1ccc(F)c(NC(=O)c2c(-c3c(F)cccc3Cl)noc2C)c1, COc1ccc(CNc2nccc3ccc(-c4ccc5nccn5c4)cc23)cc1, CN(C)C(=O)CCCn1c(CNCCCNc2cc(=O)c3ccccc3[nH]2)cc2c(Cl)cc(Cl)cc21, CN1CCc2cc(NS(=O)(=O)c3ccc(-c4ccc(Cl)s4)cc3)c(N3CCCCC3)cc2CC1, Cc1ccc(C(C#N)c2ccc3c(C(F)(F)F)cc(C(F)(F)F)nc3n2)cc1 (stereo not drawn), CN(C)CCNCc1ncsc1-c1ccc2c(Nc3ccc(F)cc3Cl)ccnc2c1, O=C(/C=C/c1ccc(Cl)c(Cl)c1)N1CCC(CNCc2cccc3cc[nH]c23)CC1, CC(=O)Nc1ccc(OCCCCN(Cc2ccccc2C(F)(F)F)c2ccc(C(F)(F)F)c(C#N)c2)c(Cl)c1, CS(=O)(=O)N(c1cccc(F)c1)c1cc(C(=O)N[C@@H](Cc2ccccc2)[C@H](O)CNCc2cccc(C(F)(F)F)c2)cc(N2CCCC2=O)c1, CCCCOC(=O)C1=C(C)NC2=C(C(=O)CC(c3ccc(OC)c(OC)c3)C2)C1c1ccc(O)cc1 (stereo not drawn), Cc1nn(-c2ccccc2)nc1C(=O)N(Cc1ccc(-c2ccc(CNCCc3ccc(S(C)(=O)=O)cc3)cn2)cc1)C(C)CN(C)C (stereo not drawn)
